According to PubChem BioAssay:
Activity calls are given as the source filed them. Unless noted, how the calls were made is not given here.

Tests used:
[1] = system: Wnt5a (protein binding on small-molecule microarray); assay: small molecules binding Wnt5a protein – biophysical, small-molecule microarray, 635/667 nm fluorescence, primary screen (AID 1142); details: 635 nm fluorescence, higher = more signal;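 further: fluorescence read at 667 nm with signal to noise per printed feature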
[2] = ATP-based viability of Huh7 replicon cells – cell-based, CellTiter-Glo luminescence, basal, 48 h, cytotoxicity control for HCV replication inhibitor project, primary screen (AID 1143); details: higher = more signal, called active from +8 up or from −8 down;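 further: Huh7 hepatoma cells carrying a hepatitis C replication reporter with no stimulus; test concentration not given here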
[3] = Pseudomonas biofilm growth suppression – PAO1 strain, BacTiter-Glo luminescence, LB-PBS, primary screen (AID 1144); details: P. aeruginosa PAO1 biofilm, 12 h, higher = more signal
[4] = basal CRE-LacZ reporter activity in PC12 – cell-based, unstimulated, primary screen (AID 1145); details: no forskolin, luminescence, 4.5 h, higher = more signal, called active from +8 up or from −8 down
[5] = forskolin-driven CRE-LacZ activity in PC12 – cell-based, CRE-LacZ reporter, forskolin-stimulated, primary screen (AID 1146); details: luminescence, 4.5 h, higher = more signal, called active from +8 up or from −8 down;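 further: PC12 cells with 6xCRE LacZ reporter stimulated by forskolin 10 µM; beta-galactosidase reporter signal reflecting CREB driven transcription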
[6] = target: Streptavidin (Streptomyces avidinii) (UniProt P22629); assay: compounds binding control protein streptavidin – biophysical, small-molecule microarray, 635/667 nm fluorescence, artefact control for SMM compound annotation, primary screen (AID 1147); details: higher = more signal;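 further: signal reflects streptavidin binding to arrayed compounds as a control protein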
[7] = probe aInhba binding on compound microarray – biochemical, small-molecule microarray, 635/667 nm fluorescence, primary screen (AID 1148); details: higher = more signal;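 further: score merges 667nm spot fluorescence with signal-to-noise for antibody binding to printed compounds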
Torsin-1A (Homo sapiens) [8] = target: Torsin-1A (Homo sapiens) (UniProt O14656); assay: TOR1A wild-type binding on microarray – cell lysate, small-molecule microarray, lysate, 635/667 nm, primary screen (AID 1149); details: COS7 hTOR1A-WT lysate, 635 nm fluorescence, higher = more signal
Torsin-1A (Homo sapiens) [9] = target: Torsin-1A (Homo sapiens) (UniProt O14656); assay: torsin A mutant lysate binding on microarrays – cell lysate, small-molecule microarray, COS7 lysate, 635/667 nm fluorescence, primary screen (AID 1150); details: COS7 hTOR1A mutant lysate, 635 nm fluorescence, higher = more signal;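 further: score pools 667 nm emission and signal to noise measuring lysate protein binding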
[10] = system: Sonic hedgehog protein (Shh); assay: Sonic hedgehog microarray binding compounds – biochemical, small-molecule microarray, 635/667 nm fluorescence, primary screen (AID 1151); details: 635 nm fluorescence, higher = more signal;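 further: Shh protein binding to compounds spotted on small-molecule microarray slides; score combines spot fluorescence intensity with signal-to-noise across triplicate slides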
[11] = optical density shifts of acrAB sulA E. coli – strain DRC41, OD650, 48 h, E. coli filamentation inducer project, primary screen (AID 1152); details: higher = more signal, called active from +8 up or from −8 down;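 further: E. coli MC1000 strain DRC41 lacking acrAB efflux pump and sulA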
[12] = probe aLefty1 binding on compound microarray – biochemical, small-molecule microarray, 635/667 nm fluorescence, primary screen (AID 1153); details: higher = more signal;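 further: score merges spot fluorescence with signal-to-noise ratio from the scanned slide images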
[13] = plasmodial surface anion channel blockers, osmotic lysis – cell-based, P. falciparum Indochina, OD700, 1 h, primary screen (AID 1154); details: P. falciparum Indochina infected RBC osmotic lysis, higher = more signal, called active from +8 up or from −8 down
[14] = plasmodial surface anion channel blockers, osmotic lysis – cell-based, P. falciparum Indochina, OD700, 2 h, primary screen (AID 1155);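 further: lysis reports solute entry through the parasite surface anion channel PSAC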; details: P. falciparum Indochina infected erythrocytes, higher = more signal, called active from +8 up or from −8 down
[15] = changes in parasitized red cell lysis, either direction – P. falciparum Indochina, OD700, 3 h, PSAC antagonist project, primary screen (AID 1156); details: P. falciparum-infected erythrocytes, osmotic lysis, higher = more signal, called active from +8 up or from −8 down
[16] = plasmodial surface anion channel blockers, osmotic lysis – cell-based, P. falciparum Indochina, OD700, 18 h, primary screen (AID 1157); details: P. falciparum Indochina infected erythrocytes, osmotic lysis OD700, 18 h; higher = more signal, called active from +8 up or from −8 down
[17] = S6 kinase pathway phospho-S6 level changes – cell-based, A549, cytoblot, luminescence, serum-stimulated, primary screen (AID 1158); details: 5 h, higher = more signal;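 further: serum-stimulated A549 lung adenocarcinoma cells; signal is phosphorylated S6 detected by cytoblot immunostaining with HRP secondary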
[18] = target: NADPH oxidase 2 (Homo sapiens) (UniProt P04839); assay: compounds shifting NOX2 Amplex Red fluorescence – cell-based, HEK293-NOX2, PMA-stimulated, NOX inhibitor project, primary screen (AID 1159); details: 45 min, higher = more signal, called active from +8 up or from −8 down; further: test concentration not given here
[19] = target: NADPH oxidase 4 (Homo sapiens) (UniProt Q9NPH5); assay: compounds shifting NOX4 Amplex Red fluorescence – cell-based, HEK293-NOX4, tetracycline-induced, NOX inhibitor project, primary screen (AID 1160); details: HEK293-NOX4, Amplex Red H2O2 fluorescence, 45 min; higher = more signal, called active from +8 up or from −8 down
[20] = target: NADPH oxidase 5 (Homo sapiens) (UniProt Q96PH1); assay: compounds shifting NOX5 Amplex Red fluorescence – cell-based, HEK293-NOX5, NOX inhibitor project, primary screen (AID 1161); details: HEK293-NOX5, ionomycin, 45 min, higher = more signal
NADPH oxidase 5 (Homo sapiens), sequence (Q96PH1 whole entry, looked up): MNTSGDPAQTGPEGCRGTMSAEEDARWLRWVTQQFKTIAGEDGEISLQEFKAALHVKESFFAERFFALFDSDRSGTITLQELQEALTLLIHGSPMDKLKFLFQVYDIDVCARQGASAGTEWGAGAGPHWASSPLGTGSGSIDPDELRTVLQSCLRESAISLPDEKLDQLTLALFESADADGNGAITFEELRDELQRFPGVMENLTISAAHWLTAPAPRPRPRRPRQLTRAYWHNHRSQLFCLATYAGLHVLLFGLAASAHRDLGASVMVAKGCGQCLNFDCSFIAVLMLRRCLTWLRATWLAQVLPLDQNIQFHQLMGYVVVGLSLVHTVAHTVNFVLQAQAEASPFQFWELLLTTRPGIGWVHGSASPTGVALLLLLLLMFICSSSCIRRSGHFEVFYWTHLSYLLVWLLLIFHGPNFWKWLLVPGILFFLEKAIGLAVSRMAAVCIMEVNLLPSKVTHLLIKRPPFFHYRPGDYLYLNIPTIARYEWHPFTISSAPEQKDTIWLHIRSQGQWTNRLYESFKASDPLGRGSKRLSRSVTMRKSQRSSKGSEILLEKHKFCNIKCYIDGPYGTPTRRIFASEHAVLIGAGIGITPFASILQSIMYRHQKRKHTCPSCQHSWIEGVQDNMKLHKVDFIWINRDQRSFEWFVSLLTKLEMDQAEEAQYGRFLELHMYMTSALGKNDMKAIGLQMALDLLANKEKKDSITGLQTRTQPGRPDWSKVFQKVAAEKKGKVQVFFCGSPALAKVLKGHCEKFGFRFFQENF

Torsin-1A (Homo sapiens), sequence (O14656 whole entry, looked up): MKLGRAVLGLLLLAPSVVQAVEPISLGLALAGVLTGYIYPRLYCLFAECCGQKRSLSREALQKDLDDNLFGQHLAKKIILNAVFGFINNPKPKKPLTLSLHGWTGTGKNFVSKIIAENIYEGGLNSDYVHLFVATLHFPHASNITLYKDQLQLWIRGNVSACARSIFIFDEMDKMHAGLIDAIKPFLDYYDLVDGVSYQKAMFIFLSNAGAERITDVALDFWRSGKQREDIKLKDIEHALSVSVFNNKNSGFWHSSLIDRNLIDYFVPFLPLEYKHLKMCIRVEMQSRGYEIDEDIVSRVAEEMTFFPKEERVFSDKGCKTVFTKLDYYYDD
NADPH oxidase 4 (Homo sapiens), sequence (Q9NPH5 whole entry, looked up): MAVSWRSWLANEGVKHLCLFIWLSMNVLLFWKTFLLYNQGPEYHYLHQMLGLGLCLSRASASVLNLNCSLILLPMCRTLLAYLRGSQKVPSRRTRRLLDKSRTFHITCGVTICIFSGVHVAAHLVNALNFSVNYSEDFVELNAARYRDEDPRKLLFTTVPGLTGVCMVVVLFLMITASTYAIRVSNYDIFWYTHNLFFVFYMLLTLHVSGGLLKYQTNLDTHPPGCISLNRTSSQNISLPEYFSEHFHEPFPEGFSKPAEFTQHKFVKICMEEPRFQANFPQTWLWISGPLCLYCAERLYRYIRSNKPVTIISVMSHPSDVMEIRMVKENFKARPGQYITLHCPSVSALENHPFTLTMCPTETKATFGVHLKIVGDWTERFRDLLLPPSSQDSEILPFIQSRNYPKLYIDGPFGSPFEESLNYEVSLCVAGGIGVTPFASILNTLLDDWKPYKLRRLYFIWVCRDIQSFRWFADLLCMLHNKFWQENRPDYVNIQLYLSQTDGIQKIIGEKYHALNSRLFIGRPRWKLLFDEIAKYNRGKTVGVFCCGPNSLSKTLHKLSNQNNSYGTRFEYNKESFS
Streptavidin (Streptomyces avidinii), sequence (P22629 whole entry, looked up): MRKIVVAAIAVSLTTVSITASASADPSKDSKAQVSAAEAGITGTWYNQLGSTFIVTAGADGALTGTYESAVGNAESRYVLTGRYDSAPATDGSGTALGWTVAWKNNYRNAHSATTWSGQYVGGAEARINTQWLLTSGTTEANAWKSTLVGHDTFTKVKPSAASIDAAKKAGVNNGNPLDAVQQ
NADPH oxidase 2 (Homo sapiens), sequence (P04839 whole entry, looked up): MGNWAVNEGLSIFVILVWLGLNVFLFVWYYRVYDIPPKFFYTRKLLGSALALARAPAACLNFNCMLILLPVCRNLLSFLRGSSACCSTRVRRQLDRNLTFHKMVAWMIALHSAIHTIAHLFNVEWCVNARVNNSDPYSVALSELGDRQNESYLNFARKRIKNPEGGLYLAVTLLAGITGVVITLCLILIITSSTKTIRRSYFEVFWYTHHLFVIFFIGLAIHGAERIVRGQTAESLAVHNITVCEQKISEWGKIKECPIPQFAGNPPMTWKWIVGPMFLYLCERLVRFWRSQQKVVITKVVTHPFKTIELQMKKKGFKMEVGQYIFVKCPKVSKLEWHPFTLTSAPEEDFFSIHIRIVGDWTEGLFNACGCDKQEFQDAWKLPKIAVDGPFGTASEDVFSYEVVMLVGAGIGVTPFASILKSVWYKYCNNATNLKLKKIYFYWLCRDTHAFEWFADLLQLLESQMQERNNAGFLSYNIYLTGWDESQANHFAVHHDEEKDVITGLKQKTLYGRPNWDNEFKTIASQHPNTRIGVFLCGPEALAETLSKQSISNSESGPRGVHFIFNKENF

Structure (SMILES)	composite z-score [1]	z-score [2]	z-score [3]	z-score [4]	z-score [5]	composite z-score [6]	composite z-score [7]	composite z-score (Torsin-1A (Homo sapiens) [8])	composite z-score (Torsin-1A (Homo sapiens) [9])	composite z-score [10]	z-score [11]	composite z-score [12]	z-score [13]	z-score [14]	z-score [15]	z-score [16]	z-score [17]	z-score [18]	z-score [19]	z-score [20]
COc1cc(OC)c(C(O)C2C=CC3C(=O)N(C)C(=O)C3N2NC(=O)OC(C)(C)C)cc1Br (stereo not given)	0.326	0.558 (inactive)	-0.224 (inactive)	1.2 (inactive)	0.922 (inactive)	1.25	0.194	0.443	0.315	0.568	-0.36 (inactive)	0.524	1.24 (inactive)	1.18 (inactive)	-0.285 (inactive)	1.07 (inactive)	-0.92	0.224 (inactive)	-3.59 (inactive)	0.576
C=C[C@@H](COC(C)=O)N(C(=O)OC(C)(C)C)S(=O)(=O)c1ccc(Br)cc1	0.423	-0.284 (inactive)	1.01 (inactive)	0.391 (inactive)	-0.739 (inactive)	0.802	-0.231	0.814	0.559	2.16	0.336 (inactive)	-0.105	0.478 (inactive)	-0.145 (inactive)	0.14 (inactive)	0.0566 (inactive)	-0.178	-1.47 (inactive)	-0.744 (inactive)	-1.23
C=CCN1Cc2ccccc2[C@H]2OC(c3ccc(OCCCO)cc3)=N[C@@]2(CC=C)C1=O	1.07	-3.16 (inactive)	-0.746 (inactive)	0.0594 (inactive)	-1.58 (inactive)	0.998	0.268	1.08	0.475	1.91	0.831 (inactive)	0.692	29.9 (active)	25.7 (active)	1.97 (inactive)	6.4 (inactive)	0.0524	-1.66 (inactive)	0.367 (inactive)	0.034
O=C(NCc1ccccc1)[C@@H]1c2ccccc2C(=O)N(Cc2ccccc2C(F)(F)F)[C@H]1c1ccc(CO)cc1	-0.405	-1.55 (inactive)	0.714 (inactive)	0.324 (inactive)	-0.0897 (inactive)	-0.752	-0.201	-1.55	0.0481	-0.687	0.546 (inactive)	-0.0731	3.68 (inactive)	0.75 (inactive)	1.53 (inactive)	0.207 (inactive)	0.0835	-1.13 (inactive)	0.914 (inactive)	-0.366
COC(=O)[C@@]1(Cc2ccc(OC)cc2)[C@H]2c3cc(C(=O)N4CCCC4)n(Cc4c(-c5ccccc5)noc4C)c3C[C@H]2CN1C(=O)c1ccccc1	1.01	-3.29 (inactive)	-0.452 (inactive)	-0.185 (inactive)	-0.531 (inactive)	0.945	0.659	1.27	0.776	-0.314	-0.615 (inactive)	0.956	5.34 (inactive)	1.25 (inactive)	-0.749 (inactive)	1.5 (inactive)	0.406	0.428 (inactive)	0.486 (inactive)	2.59
COC(=O)[C@@]1(Cc2ccc(OC)cc2)[C@H]2c3cc(C(=O)N4CCCC4)n(Cc4cccc5ccccc45)c3C[C@H]2CN1C(=O)c1ccccc1	0.43	-2.8 (inactive)	1.14 (inactive)	0.0041 (inactive)	0.259 (inactive)	0.688	0.447	-0.25	0.338	-0.338	-0.492 (inactive)	0.258	3.9 (inactive)	0.408 (inactive)	1.48 (inactive)	0.983 (inactive)	0.0019	0.208 (inactive)	1.74 (inactive)	-1.45
CCCC[C@@H]1C[C@H]1[C@@H](NC(=O)c1cccs1)c1ccc(C(F)(F)F)cc1	-0.553	-0.368 (inactive)	0.195 (inactive)	0.962 (inactive)	1.57 (inactive)	0.189	-0.147	-0.848	-0.589	0.652	-2.61 (inactive)	0.101	1.5 (inactive)	0.987 (inactive)	0.247 (inactive)	0.592 (inactive)	-0.79	-0.934 (inactive)	-2.08 (inactive)	-0.948
NC(N)=NCCCn1cc(CNC(=O)[C@@H](N)Cc2ccccc2)nn1	-0.0448	-0.109 (inactive)	1.6 (inactive)	-0.491 (inactive)	0.35 (inactive)	-0.298	0.017	0.485	0.142	1.08	-0.929 (inactive)	-0.0171	-0.174 (inactive)	0.0333 (inactive)	-0.561 (inactive)	0.36 (inactive)	0.243	-2 (inactive)	0.227 (inactive)	-0.264
CC1=C([C@H](O)CCc2ccccc2)[C@H](CO)[C@@H]2C(=O)N(C)C(=O)[C@@H]2C1	-0.124	-0.0547 (inactive)	-0.518 (inactive)	-0.321 (inactive)	-0.33 (inactive)	0.591	-0.218	0.285	0.0992	0.656	1.13 (inactive)	0.184	4.81 (inactive)	0.403 (inactive)	-0.0722 (inactive)	-0.0393 (inactive)	-0.167	-1.36 (inactive)	0.412 (inactive)	0.0196
Cc1cc(C)c(C(O)C2C=CC3C(=O)N(c4ccccc4)C(=O)C3N2Nc2ccc(C(C)C)cc2)c(C)c1 (stereo not given)	0.704	0.366 (inactive)	-0.342 (inactive)	0.629 (inactive)	1.07 (inactive)	1.71	0.375	0.385	0.333	-0.297	-1.53 (inactive)	0.51	1.02 (inactive)	1.14 (inactive)	0.858 (inactive)	1.05 (inactive)	-0.484	-1.82 (inactive)	-3.87 (inactive)	-7.33
COC1OC[C@]2(C)[C@H]3C4=C(CN2C(=O)OC(C)(C)C)[C@H](C)C(CO)C(CO)C4CC[C@@H]13 (stereo not given in full)	0.987	-0.14 (inactive)	0.326 (inactive)	0.197 (inactive)	0.212 (inactive)	2.17	0.109	0.288	0.86	-0.0425	-0.787 (inactive)	1.13	0.884 (inactive)	-0.0719 (inactive)	0.394 (inactive)	0.494 (inactive)	0.15	-1.39 (inactive)	-0.651 (inactive)	-2.12
COCCOC(=O)N1C(=O)[C@@]2(c3cc(C#CCC(C(=O)OC)C(=O)OC)ccc31)[C@H](C(=O)N1CCc3cc(OC)c(OC)cc3C1)[C@H]1C(=O)O[C@H](c3ccccc3)[C@H](c3ccccc3)N1[C@@H]2c1ccc(OCCO)cc1	0.587	-0.0887 (inactive)	-0.442 (inactive)	0.0653 (inactive)	-0.333 (inactive)	0.523	0.19	0.817	0.914	1.73	-0.763 (inactive)	0.54	9.36 (active)	2.73 (inactive)	0.57 (inactive)	1.67 (inactive)	-0.37	1.98 (inactive)	1.19 (inactive)	1.42
CCOC(=O)C[C@H]1[C@H](OC(=O)c2cc3ccccc3oc2=O)[C@@H](NC(=O)c2ccc(-c3ccccc3)cc2)c2cc(OCCCO)ccc2N1C(=O)c1ccccc1	0.624	-2.84 (inactive)	1.02 (inactive)	5.66 (inactive)	-0.818 (inactive)	0.509	0.027	1.4	-0.0812	1.87	1.27 (inactive)	0.0839	0.697 (inactive)	-1.44 (inactive)	-0.249 (inactive)	-2.22 (inactive)	0.683	-1.47 (inactive)	0.178 (inactive)	0.748
COc1cc(CO)cc(I)c1O[C@H]1C=C(C(=O)NCCO)C[C@@H](NCc2ccc(F)cc2)[C@@H]1O	0.617	-1.76 (inactive)	-0.613 (inactive)	10 (active)	-1.05 (inactive)	-0.156	-0.101	0.0626	0.0975	0.591	0.548 (inactive)	-0.24	21.8 (active)	5.43 (inactive)	4.03 (inactive)	1.36 (inactive)	0.325	-1.07 (inactive)	-1.05 (inactive)	-0.994
COc1ccc([Si](C)(C)[C@@H]2[C@@H](CC(=O)N(CCO)Cc3ccccc3)O[C@]3(C(=O)N(Cc4cccc(N5C(=O)c6cccc7cccc5c67)c4)c4ccccc43)[C@H]2C)cc1	-0.164	-5.84 (inactive)	-1.02 (inactive)	-0.999 (inactive)	-0.823 (inactive)	-0.24	-0.0762	-0.0207	0.502	0.982	2.02 (inactive)	0.287	4.59 (inactive)	0.343 (inactive)	-0.667 (inactive)	-0.526 (inactive)	1.92	1.09 (inactive)	1.09 (inactive)	3
[N-]=[N+]=Nc1ccccc1[C@@H]1OC(c2ccc(OCCCO)cc2)=N[C@]1(Cc1ccccc1)C(=O)NCC(O)CO (stereo not given in full)	0.951	-3 (inactive)	0.255 (inactive)	0.834 (inactive)	-1.8 (inactive)	1.34	0.572	0.436	1.47	-0.231	0.792 (inactive)	0.665	31 (active)	28 (active)	2.32 (inactive)	6.87 (inactive)	-0.0152	-1.36 (inactive)	1.07 (inactive)	-0.606
COc1ccc(NC(=O)O[C@H]2[C@H](OC(=O)Nc3ccccc3)[C@H](OC(=O)Nc3ccccc3)[C@@H](OC)O[C@@H]2CO)cc1	1.14	-4.38 (inactive)	0.643 (inactive)	0.204 (inactive)	-1.05 (inactive)	0.0994	0.398	0.97	1.1	1.44	-1.37 (inactive)	0.457	8.18 (active)	1.26 (inactive)	-0.329 (inactive)	0.889 (inactive)	0.0488	0.824 (inactive)	-0.11 (inactive)	-0.922
